SMILES strings stand for the structures. The panel holds about 83,000 compounds, 20% with a hit somewhere; the sample as a whole holds those more often.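 96-well plates, one dose, 48 hours. Percent growth reported; active if below 10.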 Values without a mark were called inactive. Active and inactive are the calls of the source.

This experiment deals with HCC-2998 colon. In words: NCI-60 one-dose screen, 48 h (100 = growth as untreated, 0 = no growth, -100 = all killed). The following applies: 10 µM unless noted. The procedure:
Growth inhibition of the HCC-2998 human tumor cell line is measured as a screen for anti-cancer activity. Cells are grown in 96 well plates and exposed to the test compound for 48 hours. Compounds are tested at a single concentration, which is 10^-5 M for most compounds. The reported endpoint is percent growth (GI% or GIPRCNT), where numbers from 0 - 100% represent growth inhibition, and numbers from -100% - 0 represent cell death. For example, a value of 40 represents 60% growth inhibition. A value of 0 means no net growth occurred over the course of the experiment. A value of -40 indicates 40% of cells at the beginning of the experiment died by the end of the experiment. A value of -100 means all cells are dead at the end of the experiment.
NCI-60 Human Tumor Cell Lines Screen was performed using the standard one-dose NCI protocol, which is described in more detail at https://dtp.cancer.gov/discovery_development/nci-60/default.htm.
Compounds with GIPRCNT values below 10 were considered active. Activity score was based on GIPRCNT using the following formula: […]
Score is 0 for GIPRCNT values of 100 or above, 50 for GIPRCNT values of 0, and 100 for GIPRCNT values of -100.
`C[CH2][Pb]([CH2]C)([CH2]C)[O]C(=O)COC`: the growth was -49.9% (active).

As to `O=C(CCCN1CCC2(CC1)C(=O)NCN2c1ccc(F)cc1)c1ccc(F)cc1`, the growth is 100%.

On to `CC12CC[C@H](O)C=C1/C(=N/O)CC1C2CCC2(C)C1CC[C@@H]2O` (stereo not given in full), for which the growth was 99.3%.

For the compound `CCCCOC(=O)c1ccccc1C(=O)O.CCCCOC(=O)c1ccccc1C(=O)O.[Cu+2]`, the growth was 104%.

Take `CCC[CH2][Sn]([CH2]CCC)([CH2]CCC)[O]C(=O)CC`: the growth is -94.5% (active).

For `CC[C@@H](C)/C=C(C)/C=C/C(=O)c1c(O)c(-c2ccc(O)cc2)cn(O)c1=O`, the growth was 36.4%.

On to `O=[N+]([O-])c1ccccc1N1CCNCC1`, for which the growth was 100%.

For `Nc1c(Br)cc([N+](=O)[O-])cc1[N+](=O)[O-]`, the growth is 102%.

Take `[O]=[Sn]([CH]1CCCCC1)[CH]1CCCCC1`: the growth is -98.6% (active).

Turning to `CCCCCN(CCCCC)CC(O)c1ccc(C)c(Cl)c1` (stereo not given), the growth is 107%.

Turning to `COC(=O)C1CC2c3ccccc3C1c1ccccc12` (stereo not given), the growth is 107%.

On to `C=CC(=O)NC(O)C(Cl)(Cl)Cl` (stereo not given), for which the growth was 104%.

Regarding `O=C1NC(=S)NC(=O)C1=Cc1ccccc1`, the growth was 106%.

As to `Fc1ccc(C2=NN(c3ccccc3)C(c3sc(N(CCCl)CCCl)nc3Cl)C2)cc1` (stereo not given), the growth was 103%.

On to `CC(=O)O[C@@H]1C2=C(C)C3(CC3)[C@@](C)(O)C(=O)C2=C[C@@]1(C)CO`, for which the growth was -68.7% (active).

Turning to `Oc1ccccc1OB(Oc1ccccc1O)N(CCCl)CCCl`, the growth is 98.4%.

Take `Cc1cccc(N(C)c2cccc3c2C(=O)[Se]C3)c1C`: the growth was 47.5%.

On to `CC1(C)N=C(N)N=C(N)N1c1ccc(CCC(=O)Nc2cccc(S(=O)(=O)F)c2)cc1`, for which the growth is 67.5%.

Take `COc1ccc(NP2(=O)OCC(C)(N)CO2)cc1` (stereo not given): the growth is 109%.

In the case of `CC(/C=N/N=C(N)N)=N\N=C(N)N`, the growth is -62.9% (active).

For `Nc1c(Br)cc2c3c(cccc13)-c1ccccc1-2`, the growth was 80.7%.

Consider `O=C(NCCNC(=O)c1ccc([As](O)O)cc1)c1ccc([As](O)O)cc1`, for which the growth is 100%.

On to `CCC(CO)NC1CCCCC1` (stereo not given), for which the growth is 86.4%.

For the compound `Cc1cc(N(CCCl)CCCl)ccc1C=Nc1ccc2ccccc2c1`, the growth is 94.5%.

Take `O=C(O)c1cccc(CCl)c1`: the growth was 112%.

As for `O=C1NC(=O)C(O)(C2(O)C(=O)NC(=O)NC2=O)C(=O)N1`, the growth is -55.7% (active).

As for `COc1cc(C2CC(=O)Nc3nc(N)[se]c32)c(OC)c2c1OCO2` (stereo not given), the growth was 121%.

Take `O=[N+]([O-])c1ccc(/C=C/C=C/c2ccc(S(=O)(=O)F)cc2)c(Cl)c1`: the growth is 106%.

For `COc1cc2c(cc1OC)CN(C)C(C)C2` (stereo not given), the growth is 97.5%.

For `CNC(=O)Oc1cccc(N(C)C)c1`, the growth is 111%.

In the case of `N#[N+]c1nc2nc(N)[nH]c(=O)c2[nH]1`, the growth was 104%.

`COc1ccc(-c2ccc(OC)c(OC)c2OC)cc1`: the growth is 23.7%.

On to `COc1ccc(OC)c(/C=C(/C)[N+](=O)[O-])c1`, for which the growth is 106%.

As to `O=C1c2ccccc2C(=O)N1[N+](=O)[O-]`, the growth was 87.2%.

Turning to `C[C@]12C[C@H](O)[C@H]3[C@@H](CCC4=CC(=O)CC[C@@]43C)[C@@H]1CC[C@@H]2O`, the growth is 95.3%.

`C[C@]12CC[C@@H]3C4=C(CC[C@H]3[C@@H]1CC[C@@H]2O)CC(=O)CC4`: the growth is 104%.

On to `CO[C@@H]([CH2][Hg][S]C#N)[C@@H]([CH2][Hg][S]C#N)OC`, for which the growth is 90.3%.

As to `CC(=O)Oc1ccc(Cl)cc1`, the growth was 96.1%.

For `CCC1([N+](=O)[O-])COP(=O)(NCc2cccnc2)OC1` (stereo not given), the growth was 115%.

As to `C/C(=N/OC(=O)N(C)C)c1ccc(Cl)cc1Cl`, the growth is 102%.

For the origin of these results see PubChem BioAssay (NCI).
